Compound activity from PubChem.
LmPK inh = qHTS Assay for Inhibitors of Leishmania Mexicana Pyruvate Kinase (LmPK). Potency, µM (series often up to 57.5 µM), usual class: inhibitors. hit rate 0.37% among 290,000. purified LmPK, Kinase-Glo ATP luminescence, 1 h
Target sequence (Q27686 whole entry, looked up): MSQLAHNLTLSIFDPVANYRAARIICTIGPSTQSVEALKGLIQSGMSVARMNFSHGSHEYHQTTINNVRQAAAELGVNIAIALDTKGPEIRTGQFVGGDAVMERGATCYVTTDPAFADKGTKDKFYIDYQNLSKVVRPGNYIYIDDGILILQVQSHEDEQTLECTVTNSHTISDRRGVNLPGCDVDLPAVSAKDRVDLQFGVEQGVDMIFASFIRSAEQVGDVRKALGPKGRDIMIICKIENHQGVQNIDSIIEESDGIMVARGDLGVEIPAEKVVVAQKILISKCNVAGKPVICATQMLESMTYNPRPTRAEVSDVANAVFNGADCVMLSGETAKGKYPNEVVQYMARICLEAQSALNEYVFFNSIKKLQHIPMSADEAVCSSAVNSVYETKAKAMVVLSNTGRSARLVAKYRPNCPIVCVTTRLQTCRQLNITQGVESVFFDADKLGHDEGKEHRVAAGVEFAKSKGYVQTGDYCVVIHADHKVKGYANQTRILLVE
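Kinase-Glo luminescence read after 1 h RT reaction of 0.1 nM LmPK with 0.5 mM PEP and 0.1 mM ADP. Activity scaled between uninhibited and enzyme-free controls.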
Shiga inhibitor = A qHTS for Small Molecule Inhibitors of Shiga Toxin; Vero cells, Shiga toxin protein synthesis inhibition reporter; inhibition, % at 38.7 µM; hit rate 9.2% among 290,000; AID 2315, 2010; in the data active = inhibition mostly above about 28%, no sharp cut-off; inactive = mostly below about 43%
RE007 growth inh = qHTS Assay for Inhibitors of the HIV-1 protein Vpr | S. pombe RE007 Vpr strain, BacTiter-Glo ATP luminescence, 24 h | hit rate 0.21% among 360,000 | Potency, µM (highest dose often 92.2 µM), hits mostly inhibitors; active = well fitted falling curve with a large enough effect; inconclusive = small, poorly fitted or top-dose-only effect; inactive = no such curve, though single readings can be large or run the other way; note: nearly all actives have a fitted effect of over 50% in size
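Fission yeast RE007 carrying one integrated HIV-1 vpr copy, seeded at OD 0.01 in PMG+AL medium with 23 nL pinned compound. Grown 24 h at 30 degrees; viability read by BacTiter-Glo luminescence after 5 min.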
TbPYK inhibitor = qHTS of Trypanosoma Brucei Inhibitors. hit rate 0.12% among 410,000. TbPYK enzyme, Kinase-Glo Plus ATP luminescence, 45 min. AID 624173, 2012. Potency, µM (top dose mostly 76.8 µM), usual class: inhibitors; note: nearly all actives have a fitted effect of over 50% in size
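T. brucei PYK with substrate was exposed to pin-transferred compounds across a concentration series, then started with 130 uM ADP (final). After 45 min at room temperature, Kinase-Glo Plus luminescence was read, normalized and curve-fitted.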
Giardia FBPA inh = qHTS Assay for Inhibitors of Fructose-1,6-bisphosphate Aldolase from Giardia Lamblia; A8B2U2; purified Giardia FBPA; Potency, µM (highest dose often 59.6 µM), hits mostly inhibitors; hit rate 0.71% among 290,000; note: nearly all actives have a fitted effect of over 55% in size
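Giardia FBPA (40 nM reagent) was preincubated 10 min at RT with compound (up to 57.5 uM final), then substrate plus GAPDH/TPI/NAD/arsenate coupling system with diaphorase/resazurin was added; resorufin fluorescence (525/598 nm) was read after 20 min.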
CHX counter = Cycloheximide Counterscreen for Small Molecule Inhibitors of Shiga Toxin. max response, %. AID 2314, 2010. cell reporter, cycloheximide protein synthesis inhibition counterscreen. hit rate 12% among 300,000; in the data active = max response mostly above about 13%, no sharp cut-off; inactive = mostly below about 14%; note: read at 38.3 µM for the half of the compounds with a filed dose
A number is an active result; . = inactive; ? = inconclusive; / = no result shown; [ ] = remark or other dose. The full list was thinned out, with hits kept by preference. Unless noted, calls come from the whole dose curve; as a rule, active = well fitted curve in the direction sought with a large enough effect; inconclusive = small, poorly fitted or top-dose-only effect, or another doubt; inactive = no such curve, though single readings can be large; an effect the other way counts as inactive or inconclusive.

SMILES	LmPK inh	Shiga inhibitor	RE007 growth inh	TbPYK inhibitor	Giardia FBPA inh	CHX counter
CC(=O)Oc1ccccc1/C=C/c1ccc2ccccc2[n+]1C	.	107	.	.	.	43
COCCN(C(=O)CCc1ccc(OC)cc1)c1nnc(-c2ccncc2)s1	.	.	.	.	.	.
Cc1cc(=O)oc2cc(NC(=O)c3ccc(OC(F)F)cc3)ccc12	.	43	.	.	.	21
COc1ccc(CNc2ncncc2-c2ccccc2C(F)(F)F)c(OC)c1	/	/	/	/	.	/
CN(C(=O)COC(=O)c1nc(Cl)ccc1Cl)c1ccccc1	.	.	.	.	/	.
COCc1cc(=O)n2c([nH]c3ccccc32)c1C#N	.	.	.	.	?	.
O=C(c1ccc(OC2CCN(C/C=C/c3ccc(F)cc3)CC2)cc1)N1CCCC1	.	.	.	.	.	.
C/C(=C\C(=O)c1ccccc1)Nc1ccc(Br)c(Cl)c1	.	.	.	.	/	23
O=C1C(C2=NC(C(=O)O)C3C(=O)N(c4ccccc4)C(=O)C23)=C(O)c2ccccc21 (configuration not stated)	.	.	.	.	.	.
N#Cc1ccccc1S(=O)(=O)N1CCN(C(=O)CN(Cc2ccco2)Cc2cccs2)CC1	/	/	.	.	/	/
Cc1cccc(S(=O)(=O)N/N=c2\sc3ccccc3n2C)c1	.	.	.	.	.	.
Nc1nc(-c2cc3c(cc2Cl)OCCO3)cs1	.	43.7	.	.	.	40.2
Cc1ccc(C(=O)c2oc3ccccc3c2NC(=O)c2cc(-c3ccc(Cl)cc3)on2)cc1	/	/	/	.	/	/
CCN(CC)CCN(C(=O)c1ccc2c(c1)CCCC2)c1nc2ccc(C)cc2s1	.	.	.	.	.	20
O=C(Nc1ccc(Cl)c(C(F)(F)F)c1)c1ccco1	.	.	?	.	.	12.8
O=C(CCC(=O)N1CC2CCCN2c2ccccc21)NCc1ccc(F)cc1 (configuration not stated)	/	/	/	.	/	/
CCn1c(O)c(N=Nc2ccc3ccccc3n2)c2ccccc21	.	81.2	.	.	.	38.8
Cc1c2cnn(CC(=O)NCCc3ccccc3)c(=O)c2c(C)n1Cc1ccccc1	/	/	/	.	/	/
COc1ccc(CCNC(=O)CCC(=O)n2ncc3ccc(Cl)cc32)cc1OC	.	.	.	.	.	.
O=C(NCc1cccnc1)Nc1ccc2c(c1)OCO2	.	128.3	.	.	.	26.8
Cc1ccccc1OCc1nc(C#N)c(N2CCCC2)o1	.	.	.	.	.	.
Cc1onc(-c2ccccc2)c1-c1n[nH]c(=S)n1-c1ccccc1Cl	18µM	.	.	?	.	.
COc1ccc(CCNC(=O)C(=O)NCC(c2cccs2)S(=O)(=O)c2ccccc2)cc1 (configuration not stated)	/	/	/	.	/	/
COc1ccccc1CCC(=O)NCCCn1ccc2ccccc21	.	.	.	.	.	.
COc1cc(/C=N/NC(=O)c2ccccc2O)ccc1OCC(=O)Nc1ccccc1	.	.	.	.	.	15
SMILES	LmPK inh	Shiga inhibitor	RE007 growth inh	TbPYK inhibitor	Giardia FBPA inh	CHX counter
C=CCN1C(=O)/C(=C/c2ccc3c(c2)CCCN3CCC)C(=O)NC1=S	.	.	.	?	?	11
O=c1c2ccccc2ncn1-c1ccccc1[N+](=O)[O-]	.	.	.	.	.	.
O=C(CCc1nnc(CCCCc2ccccc2)o1)NCCN1CCOC1=O	.	84	.	.	.	21
Cc1cc(=O)oc2cc(NC(=S)NCc3ccccn3)ccc12	.	34	.	.	.	.
CC(=O)Nc1cccc(C(=O)OCc2ccccc2)c1	.	74.2	.	.	.	27.0
N#C/C(=C(/O)C(Cl)(Cl)Cl)c1nc2ccccc2[nH]1	.	.	.	.	.	13
CC1(C(=O)Nc2cnc3ccccc3c2)CCN1Cc1ccc2ccccc2c1 (configuration not stated)	/	/	.	.	/	/
NCCC[C@@H](CC(=O)N[C@@H]1CCCC[C@H]1C(=O)N[C@H](CC(=O)N[C@@H](CCC(=O)O)CC(=O)O)Cc1ccccc1)NC(=O)C[C@H](Cc1c[nH]c2ccccc12)NC(=O)[C@@H]1CNCC[C@H]1N	/	/	/	/	.	/
COc1ccc(NC(=O)c2cnn(-c3ccccc3)c2C)cc1OC	.	80	.	.	.	39
O=c1oc(Cc2ccccc2)nc2ccccc12	.	.	.	.	.	14
CC(=O)c1sc(N/N=C/c2cccc(O)c2)nc1C	.	50	.	.	.	40
COc1ccc(C(=O)Nc2ccc(C(=O)OCC(=O)c3ccccc3)cc2)cc1	.	.	.	.	.	18.8
O=C(NCc1ccccn1)c1cc(-c2ccc(Cl)cc2)nc2ccccc12	.	33.1	.	.	.	.
Cc1ccc2c(c1)/C(=N/OC(=O)c1ccc(F)cc1)CCS2	.	.	.	.	.	.
On1c(-c2ccc(Cl)cc2)nc2ccccc21	.	62.6	?	.	?	42.9
CC(C)c1nc2cc(C(=O)N3CCN(c4cnccn4)CC3)ccc2o1	.	.	.	.	/	27
CC(=O)Nc1cc(-c2cccc(CO)c2)cn2c(-c3ccc(F)cc3)cnc12	/	/	.[18.4 µM]	.	/	/
Cc1ccc(C(=O)Nc2cccc(C(=O)NC3CCCCC3)c2)cc1	/	/	.	.	/	/
CC1(C)CC(=O)C=C(Nc2ccc3c(c2)OCCO3)C1	.	.	.	.	.	52
Cc1cc(CNC(=O)c2ccc3nc(Cc4ccccc4F)oc3c2)nn1C	.	94	.	.	/	42
CC#CCCc1nc2ccccc2c(=O)n1N	.	.	.	.	.	.
Cc1ccc2nc3sc(C(=O)N4CCOCC4)c(N)c3cc2c1	.	54	.	.	.	30
O=C1CCC(C(=O)N2CCCCO2)CN1CCc1ccc(Cl)cc1 (configuration not stated)	.	.	.	.	/	20
CC(/C=N/NC(=O)c1cc(C2CC2)[nH]n1)=C\c1ccccc1	.	.	.	.	.	9.5
Cc1cccc(S(=O)(=O)c2cn(Cc3ccc(F)cc3)c3cc(N4CCCCC4)c(F)cc3c2=O)c1	/	/	/	.	/	/
SMILES	LmPK inh	Shiga inhibitor	RE007 growth inh	TbPYK inhibitor	Giardia FBPA inh	CHX counter
COc1ccc(C(=O)C2CCCN(C(=O)c3ccccc3C(C)=O)C2)cc1F (configuration not stated)	.	.	.	.	.	30.1
Cn1sc(NC(=O)c2ccc(Cl)cc2)nc1=O	.	.	.	.	.	14
COc1ccc(C(=O)N/N=C/C(=O)c2ccccc2)cc1	.	49	.	.	.	43
O=C(Nc1nc2c(s1)CCCC2)c1ccc(N2C(=O)CCC2=O)cc1	.	72	.	.	/	38
CCN(CC)C(=O)c1ccc2nc(-c3ccccc3)c(-c3ccccc3)nc2c1	.	.	.	.	.	.
COc1cccc(OC)c1C(=O)Nc1cccc(NC(=O)c2cccs2)c1	.	.	.	.	.	.
O=C(N/N=C/c1ccc(Cl)cc1Cl)Nc1ccccc1	.	.	.	.	.	9.2
